Measured values as given in PubChem BioAssay (NCATS).
Results filed as inconclusive are left out. A call without a number means that no potency is given here. Values without a mark were called inactive. The source made the active and inactive calls. Calls follow the shape of the dose curve; as a rule, active = well fitted curve in the direction sought with a large enough effect; inconclusive = small, poorly fitted or top-dose-only effect, or another doubt; inactive = no such curve, though single readings can be large; an effect the other way counts as inactive or inconclusive.

Legend:
[1] = Panc-1005 Cancer Cell Toxicity qHTS against the NCATS CANVASS Library (AID 1347349); also: series mostly up to about 38 µM; nearly all actives have a fitted effect of over 60% in size
Procedure, shortened: (§1)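 1000 cells/well seeded and rested 4 h at 37 °C before pin transfer of compounds in an 11-pnt series. Exposure 72 h at 37 °C/5% CO2; viability by CellTiter-Glo luminescence after 15 min at room temperature.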

[2] = SW1088 Cancer Cell Toxicity qHTS against the NCATS CANVASS Library (AID 1347350); also: nearly all actives have a fitted effect of over 75% in size
Procedure, shortened: as §1

[3] = COV-362 Cancer Cell Toxicity qHTS against the NCATS CANVASS Library (AID 1347352); also: series mostly up to about 38 µM
Procedure, shortened: (§2)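 Cells at 1000/well were given compound 4 h after plating in an 11-point series. Viability was read by CellTiter-Glo luminescence after 72 h at 37 degrees C.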

[4] = A2780 Cisplatin Sensitive Ovarian Cancer Cell Toxicity qHTS against the NCATS CANVASS Library (AID 1347353); also: nearly all actives have a fitted effect of over 60% in size; also: potency is read from the fitted curve at half-maximal effect
Procedure, shortened: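 A2780 cells, 750/well, settled 4 h at 37 °C, then treated with an 11-point compound series for 72 h. Viability was read as ATPLite luminescence after 10 min at room temperature, with bortezomib as control.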

[5] = UWB1.289-WTBRCA1 Cancer Cell Toxicity qHTS against the NCATS CANVASS Library (AID 1347354)
Procedure, shortened: as §2

[6] = HEK-293 Cancer Cell Toxicity qHTS against the NCATS CANVASS Library (AID 1347355); also: series mostly up to about 46 µM; nearly all actives have a fitted effect of over 65% in size
Procedure, shortened: as §2

[7] = tested on: NAD(P)H diaphorase (Clostridium kluyveri); test: Diaphorse counterscreen qHTS: Assay Interference Panel against the NCATS CANVASS Library (AID 1347362)
Procedure, shortened: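 Clostridium kluyveri diaphorase in PBS + 0.01% Tween-20 preincubated 15 min with compounds. Resazurin and NADH then added for 5 min at room temperature in the dark; resorufin fluorescence read (ex 525, em 598).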

[8] = KB-8-5-11 Cancer Cell Toxicity qHTS against the NCATS CANVASS Library (AID 1347364); also: nearly all actives have a fitted effect of over 75% in size
Procedure, shortened: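 KB-8-5-11 cells, 500/well in DMEM + 10% FBS, given compounds in an 11-point series. Incubated 72 h at 37 °C. Viability by CellTiter-Glo luminescence. Confirmation also run with 1 uM tariquidar.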

[9] = G06 Cancer Cell Toxicity qHTS against the NCATS CANVASS Library (AID 1347368); also: nearly all actives have a fitted effect of over 60% in size; also: potency is read from the fitted curve at half-maximal effect
Procedure, shortened: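 G06 dog glioma cells, 500 per well, exposed 72 hr at 37C, 5% CO2 to compounds in an 11-point series. Cytotoxicity read as ATP content by CellTiterGlo luminescence.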

[10] = qHTS for Hypoxia signaling pathway (HIF-1) antagonists against the NCATS CANVASS Library (AID 1347374);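 also: HRE-bla ME-180 cells stimulated with cobalt chloride to stabilize HIF-1alpha; series mostly up to about 38 µM; nearly all actives have a fitted effect of over 60% in size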
Procedure, shortened: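 HRE-bla ME-180 cells in medium with 0.5% dialyzed FBS received compounds (11-point series) plus CoCl2 (60 uM addition stock) for 17 hrs at 37C. Beta-lactamase activity read with CCF4 (405 nm ex, 460/530 nm em); CellTiter-Glo viability measured in same wells.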

[11] = DH5-alpha competent E. coli microbial cell viability qHTS against the NCATS CANVASS Library (AID 1347377); conditions: outcome: dose series up to 46.1 µM unless noted
Procedure, shortened: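 DH5-alpha E. coli suspension was exposed to an 11-point compound series overnight at 37 °C. Viable cells quantified by ATP luminescence (BacTiter-Glo) after 20 min at room temperature.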

[12] = qHTS for Inflammasome Signaling Inhibitors: IL-1-beta AlphaLISA screen against the NCATS CANVASS Library (AID 1347379);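 also: human THP-1 cells primed with LPS then triggered with ATP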
Procedure, shortened: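 THP-1 cells pretreated 1 hr with compound (up to 57.5 uM final), then stimulated with LPS (250 ng/mL final) and ATP (1.25 mM final). Secreted IL-1B measured by AlphaLISA after 16 hr; glyburide as positive control.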

[13] = qHTS for Activators of p53 Stress Response Pathway screened against the NCATS CANVASS Library (AID 1347388)
Procedure, shortened: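 p53RE-bla HCT-116 cells (4000/well) were pre-incubated for 5 h, then treated with compound (11 points) for 16 h at 37C. After 2 h with CCF4, the 460/530 nm ratio gave reporter activation; CellTiter-Glo measured viability.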

[14] = qHTS assay for small molecule disruptors of mitochondrial membrane potential screened against the NCATS CANVASS Library (AID 1347389)
Procedure, shortened: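 HepG2 cells (2,000/well) plated overnight, then exposed to compounds in 11-point qHTS series for 1 h at 37C before 30 min Mito-MPS dye; depolarization read as fall in red aggregate (590 nm) to green monomer (535 nm) fluorescence.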

[15] = qHTS for inhibitors of ER calcium dysfunction: SERCaMP assay screened against the NCATS CANVASS Library (AID 1347393); also: nearly all actives have a fitted effect of over 40% in size; also: potency is read from the fitted curve at half-maximal effect
Procedure, shortened: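 SH-SY5Y GLuc-SERCaMP, 1000 cells/well, 4 h attach; cpd 16 h, 37C/5% CO2; thapsigargin (added as 6x 600 nM) 4 h; coelenterazine; luminescence. Reduced reporter release = ER Ca stabilization.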

[16] = Vero-766 cells viability qHTS against the NCATS CANVASS Library: Counterscreen for Zika virus inhibition assay (AID 1347394)
Procedure, shortened: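 This cytotoxicity counterscreen uses African green monkey Vero 766 cells in the absence of Zika virus. Compounds are incubated with cells for 72 h, and ATP-based luminescence reports viability.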

[17] = SDT Cancer Cell Toxicity qHTS against the NCATS CANVASS Library (AID 1347365); also: nearly all actives have a fitted effect of over 60% in size
Procedure, shortened: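 SDT dog glioma cells (500/well) exposed to an 11-point compound series for 72 hr at 37C, 5% CO2. Cytotoxicity read as ATP content by CellTiterGlo luminescence; bortezomib titration as control.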

[18] = qHTS for ATAD5 Antagonist screened against the NCATS CANVASS Library (AID 1347370);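 also: HEK293T cells carrying an ATAD5 luciferase reporter co-treated with 10 µM 5-fluorouridine; series mostly up to about 46 µM; nearly all actives have a fitted effect of over 65% in size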
Procedure, shortened: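 HEK293T cells with stably integrated ATAD5-luciferase reporter, 2000/well, 5 h attachment; compounds plus 10 µM 5-fluorouridine, 16 h at 37 °C. Luciferase luminescence read, with CellTiter-Fluor viability read first.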

[19] = Secretion counterscreen for inhibitors of the SERCaMP assay screened against the NCATS CANVASS Library (AID 1347390);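 also: light from luciferase secreted into medium read as a measure of general secretion; series mostly up to about 77 µM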
Procedure, shortened: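 Counterscreen identifying compounds that disrupt secretion, using SH-SY5Y cells with a constitutively secreted Gaussia luciferase reporter. A 20 h compound exposure (top 77 uM) precedes luminescent detection with coelenterazine.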

[20] = qHTS for activators of Nrf2/ARE signaling pathway screened against the NCATS CANVASS Library (AID 1347391); also: nearly all actives have a fitted effect of over 60% in size
Procedure, shortened: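 ARE-bla HepG2 beta-lactamase reporter cells exposed to compounds for 16 h at 37C; CCF4 substrate 2 h, fluorescence at ex 405 nm, em 460/530 nm. Viability by CellTiter-Glo luminescence.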

SMILES	Potency [1]	Potency [2]	Potency [3]	Potency [4]	Potency [5]	Potency [6]	Potency [7]	Potency [8]	Potency [9]	Potency [10]	outcome [11]	Potency [12]	Potency [13]	Potency [14]	Potency [15]	Potency [16]	Potency [17]	Potency [18]	Potency [19]	Potency [20]
COc1ccc2cc(NC(=O)C3=NO[C@H]4[C@H](O)C=C[C@@H](Cl)[C@@]4(O)C3)c(=O)oc2c1OC	inactive	inactive	inactive	9.35 µM (active)	inactive	inactive	inactive	inactive	11.8 µM (active)	inactive	inactive	inactive	inactive	inactive	15.3 µM (active)	inactive	–	–	–	–
C[C@@H]1O[C@@H](O[C@@H]2[C@@H](O)[C@H](O[C@@H]3[C@@H](O)[C@@H](O)C(O[C@H]4[C@H](OC(=O)[C@]56CCC(C)(C)C[C@H]5C5=CCC7[C@@]8(C)C[C@H](O)[C@H](O[C@@H]9C[C@H](CO)[C@@H](O)[C@H](O)[C@H]9O)[C@@](C)(CO)C8[C@H](O)C[C@@]7(C)[C@]5(C)CC6)OC[C@H](O)[C@@H]4O)O[C@H]3C)OC[C@H]2O)[C@H](O)[C@H](O)[C@H]1O (some centres not stated)	inactive	inactive	inactive	inactive	inactive	inactive	inactive	inactive	–	inactive	inactive	inactive	inactive	inactive	inactive	inactive	inactive	inactive	inactive	inactive
C[C@@]12C[C@@H](C[C@H]3C(=O)O[C@@H](c4ccoc4)[C@H](OC(=O)c4ccccc4)[C@@H]31)OC2=O	inactive	inactive	inactive	inactive	inactive	inactive	inactive	inactive	inactive	inactive	inactive	inactive	inactive	inactive	inactive	–	inactive	inactive	inactive	inactive
C/C=C1/CC[C@@H]2c3[nH]c4ccccc4c3CCN2C1	–	inactive	inactive	inactive	inactive	–	inactive	inactive	inactive	inactive	inactive	inactive	inactive	inactive	19.3 µM (active)	inactive	inactive	inactive	inactive	–
O=C1C[C@@H](c2ccc(O)c(-c3c(O)cc(O)c4c3O[C@H](c3ccc(O)cc3)CC4=O)c2)Oc2cc(O)cc(O)c21	inactive	inactive	inactive	inactive	inactive	inactive	inactive	inactive	inactive	inactive	inactive	inactive	inactive	inactive	inactive	inactive	inactive	inactive	inactive	–
Oc1ccc([C@H]2Oc3ccc(/C=C/c4cc(O)cc(O)c4)cc3C2c2cc(O)cc(O)c2)cc1 (some centres not stated)	inactive	–	inactive	inactive	inactive	inactive	inactive	inactive	inactive	–	inactive	–	–	inactive	–	–	inactive	inactive	inactive	inactive
C=C1[C@H]2CC[C@@]3(C=CC(=O)[C@@](C)(CCC(=O)Nc4c(O)ccc(C(=O)O)c4O)C3C2)[C@H]1O (some centres not stated)	inactive	inactive	inactive	inactive	inactive	inactive	inactive	inactive	inactive	inactive	inactive	inactive	inactive	inactive	inactive	inactive	–	inactive	inactive	inactive
C/C(=C\[C@H](C)C(=O)CCCC1CC(=O)NC(=O)C1)C(O)[C@@H](C)[C@H](O)C/C=C/CC/C=C/C(=O)O (some centres not stated)	inactive	–	inactive	inactive	inactive	inactive	inactive	inactive	–	inactive	inactive	inactive	inactive	inactive	inactive	inactive	inactive	inactive	inactive	inactive
CC12C[C@]3(O)O[C@@H](O1)[C@]1(COC(=O)c4ccccc4)[C@@H]3CC21OC1OC(CO)C(O)C(O)C1O (some centres not stated)	inactive	inactive	inactive	inactive	inactive	inactive	inactive	inactive	–	inactive	inactive	inactive	inactive	inactive	–	inactive	inactive	inactive	–	inactive
CC1(C)CCC[C@]2(C)[C@@H]1CC[C@@]13C[C@@H](CC[C@H]12)C(C)(O)C3 (some centres not stated)	inactive	inactive	inactive	inactive	inactive	inactive	inactive	inactive	inactive	inactive	inactive	inactive	inactive	inactive	inactive	inactive	inactive	inactive	inactive	inactive
CC1C(=O)C23CCC1C[C@]21O[C@@H]2C(C)(C)C=CC(=O)[C@@]23COC1=O (some centres not stated)	inactive	inactive	inactive	inactive	inactive	inactive	inactive	inactive	inactive	inactive	inactive	inactive	inactive	inactive	–	inactive	inactive	inactive	inactive	inactive
